Holding throughout (design): scale not given: direction of the effect not stated beside the values
The target in assay [1] is Protein translocase subunit SecA (Escherichia coli (strain K12)) (UniProt P10408). The experiment in a line: Assay to Identify E. coli SecA ATPase Inhibitors. The note with it: 30 µM. The format is functional.
Assay [2] concerns the target T1, Ubiquitin-activating enzyme e1, putative (Leishmania donovani (strain BPK282A1)) (UniProt E9BSI1).
T1 sequence (whole entry): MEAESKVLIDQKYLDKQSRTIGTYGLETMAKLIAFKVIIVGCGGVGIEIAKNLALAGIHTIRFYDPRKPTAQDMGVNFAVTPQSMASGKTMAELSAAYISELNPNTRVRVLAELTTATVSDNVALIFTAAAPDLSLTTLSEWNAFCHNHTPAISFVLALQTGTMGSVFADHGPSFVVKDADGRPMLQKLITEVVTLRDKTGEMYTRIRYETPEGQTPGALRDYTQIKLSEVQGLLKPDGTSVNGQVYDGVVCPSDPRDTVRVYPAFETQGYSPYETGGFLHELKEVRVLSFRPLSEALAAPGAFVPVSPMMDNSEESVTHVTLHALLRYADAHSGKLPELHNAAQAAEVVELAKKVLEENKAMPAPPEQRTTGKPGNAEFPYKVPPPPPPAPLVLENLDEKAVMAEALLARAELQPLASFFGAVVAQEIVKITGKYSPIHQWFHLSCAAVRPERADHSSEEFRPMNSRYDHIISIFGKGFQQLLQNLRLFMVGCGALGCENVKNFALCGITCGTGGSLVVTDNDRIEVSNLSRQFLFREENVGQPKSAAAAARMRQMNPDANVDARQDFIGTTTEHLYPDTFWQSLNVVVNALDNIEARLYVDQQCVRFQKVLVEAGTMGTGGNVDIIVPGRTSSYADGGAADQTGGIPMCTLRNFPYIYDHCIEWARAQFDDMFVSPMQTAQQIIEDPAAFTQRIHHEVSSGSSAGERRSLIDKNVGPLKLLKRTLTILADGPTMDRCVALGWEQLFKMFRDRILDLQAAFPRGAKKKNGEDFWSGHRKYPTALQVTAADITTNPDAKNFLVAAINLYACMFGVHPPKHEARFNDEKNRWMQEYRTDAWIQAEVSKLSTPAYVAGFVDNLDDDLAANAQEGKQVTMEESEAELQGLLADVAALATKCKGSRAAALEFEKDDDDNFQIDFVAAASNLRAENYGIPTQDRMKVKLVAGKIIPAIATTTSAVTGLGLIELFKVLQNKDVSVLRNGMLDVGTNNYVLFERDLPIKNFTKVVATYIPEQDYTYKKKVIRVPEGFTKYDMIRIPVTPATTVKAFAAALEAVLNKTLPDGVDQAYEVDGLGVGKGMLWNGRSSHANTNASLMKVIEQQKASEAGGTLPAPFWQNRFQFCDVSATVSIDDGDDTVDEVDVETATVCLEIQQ
The experiment in a line: Leishmania donovani Ubiquitin Activating Enzyme (LdE1). The format is functional. The following applies: 30 µM.

The target in assay [3] is AMP-activated protein kinase, AMPK (Homo sapiens) (UniProt P54646+O43741+P54619+Q9UGJ0+Q9Y478+Q13131+Q9UGI9). In words: AMP-dependent Kinase enzyme assay. An in vitro enzyme assay that detects ADP turnover that is directly proportional to AMPK activity. This uses naive AMPK that is activated during the assay with MK-8722. It is filed as functional. The note with it: 30 µM.

Assay [4] deals with Sialic acid-binding Ig-like lectin 9 (Homo sapiens) (UniProt Q9Y336). The experiment in a line: Hs-Siglec9 ALPHAscreen SOP 20170721. The following applies: 10 µM. (In general: In Alpha technology, singlet oxygen from a donor bead excites a nearby acceptor bead.)
The subject of the next assay is Trypanosoma cruzi. The experiment in a line: Trypanosoma cruzi phosphomannomutase and mannose-1-phosphate guanylyltransferase assay. The format is functional. The note with it: 10 µM.
Assay [5] concerns the target T2, Arginase-2, mitochondrial (Homo sapiens) (UniProt P78540).
T2 sequence (whole entry): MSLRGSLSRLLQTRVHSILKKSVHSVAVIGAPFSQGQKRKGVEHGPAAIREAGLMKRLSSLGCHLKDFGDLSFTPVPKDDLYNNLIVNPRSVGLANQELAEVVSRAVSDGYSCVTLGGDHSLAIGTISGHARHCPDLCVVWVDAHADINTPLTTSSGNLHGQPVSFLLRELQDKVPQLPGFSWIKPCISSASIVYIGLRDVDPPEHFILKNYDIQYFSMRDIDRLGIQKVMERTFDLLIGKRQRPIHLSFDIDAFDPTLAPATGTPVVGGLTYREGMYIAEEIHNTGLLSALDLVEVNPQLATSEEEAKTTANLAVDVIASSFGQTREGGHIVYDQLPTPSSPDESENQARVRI
In words: in vitro enzyme assay to detect the production of urea directly proportional to the activity of Arginase II. Also: in the data most compounds retested in dose-response had high values. The format is functional. The note with it: 33.3 µM.

The target in assay [6] is T3, Proteasome subunit beta (Trypanosoma cruzi) (UniProt O96673).
T3 sequence (whole entry): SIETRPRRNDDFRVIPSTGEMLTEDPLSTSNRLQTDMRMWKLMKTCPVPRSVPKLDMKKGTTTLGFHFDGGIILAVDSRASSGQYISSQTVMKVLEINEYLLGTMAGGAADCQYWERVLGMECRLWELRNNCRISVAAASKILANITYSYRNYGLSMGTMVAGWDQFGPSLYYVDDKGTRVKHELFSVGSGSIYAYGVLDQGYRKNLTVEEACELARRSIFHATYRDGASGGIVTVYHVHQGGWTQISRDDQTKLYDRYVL
In words: Trypanosoma cruzi proteasome chymotrypsin-like activity (TcProtChymo) assay. Also: in the data most compounds retested in dose-response had high values. The note with it: 9.37 µM. It is filed as functional.

The species entered for another assay is Homo sapiens. In words: To identify inhibition of the IFN signalling (Jak-Stat) pathway via expression of an eGFP reporter gene under the control of an IFN-stimulated response element (ISRE) containing MxA promoter. The format is functional. The note with it: 30 µM. A general note: A reporter such as luciferase makes a cellular process visible.
Assay [7] concerns the target T4, Tyrosyl-tRNA synthetase, putative (Trypanosoma cruzi (strain CL Brener)) (UniProt Q4DSP6).
T4 sequence (whole entry): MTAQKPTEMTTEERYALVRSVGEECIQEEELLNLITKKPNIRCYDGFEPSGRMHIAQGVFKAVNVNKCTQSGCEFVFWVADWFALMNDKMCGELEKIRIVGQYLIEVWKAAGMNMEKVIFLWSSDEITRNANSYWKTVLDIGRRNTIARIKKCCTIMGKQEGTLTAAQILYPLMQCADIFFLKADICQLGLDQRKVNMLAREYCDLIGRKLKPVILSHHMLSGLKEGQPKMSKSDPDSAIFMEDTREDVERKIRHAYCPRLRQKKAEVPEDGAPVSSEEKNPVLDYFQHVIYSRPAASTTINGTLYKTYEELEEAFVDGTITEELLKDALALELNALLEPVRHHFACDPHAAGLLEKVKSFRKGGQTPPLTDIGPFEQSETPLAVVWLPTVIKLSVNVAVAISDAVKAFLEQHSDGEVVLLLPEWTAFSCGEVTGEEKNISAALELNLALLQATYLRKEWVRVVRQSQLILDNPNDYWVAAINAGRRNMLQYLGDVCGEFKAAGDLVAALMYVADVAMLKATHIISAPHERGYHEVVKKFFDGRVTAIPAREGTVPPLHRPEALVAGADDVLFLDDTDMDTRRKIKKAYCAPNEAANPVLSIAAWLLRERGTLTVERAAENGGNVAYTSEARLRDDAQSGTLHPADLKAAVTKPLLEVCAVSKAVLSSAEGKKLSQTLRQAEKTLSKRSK
The experiment in a line: Trypanosoma cruzi tyrosyl tRNA synthetase (TcYRS) _High Tyrosine SOP. Also: in the data most compounds retested in dose-response had high values. It is filed as functional. The note with it: 30 µM.

In assay [8] the target is T4, Tyrosyl-tRNA synthetase, putative (Trypanosoma cruzi (strain CL Brener)). In words: Trypanosoma cruzi tyrosyl tRNA synthetase (TcYRS) SOP. The format is functional. The note with it: 30 µM.
For assay [9], the target named is Chromo domain-containing protein 1 (Saccharomyces cerevisiae (strain ATCC 204508 / S288c) (Baker's yeast)) (UniProt P32657). In words: ScCHD-1 Enzyme Inhibition Assay. Also: in the data most compounds retested in dose-response had high values. It is filed as functional. The note with it: 30 µM.

For some assays here: Potency and affinity values are given separately.

Chain of Chromo domain-containing protein 1 (Saccharomyces cerevisiae (strain ATCC 204508 / S288c) (Baker's yeast)) (P32657 whole entry, the tested form may be a part): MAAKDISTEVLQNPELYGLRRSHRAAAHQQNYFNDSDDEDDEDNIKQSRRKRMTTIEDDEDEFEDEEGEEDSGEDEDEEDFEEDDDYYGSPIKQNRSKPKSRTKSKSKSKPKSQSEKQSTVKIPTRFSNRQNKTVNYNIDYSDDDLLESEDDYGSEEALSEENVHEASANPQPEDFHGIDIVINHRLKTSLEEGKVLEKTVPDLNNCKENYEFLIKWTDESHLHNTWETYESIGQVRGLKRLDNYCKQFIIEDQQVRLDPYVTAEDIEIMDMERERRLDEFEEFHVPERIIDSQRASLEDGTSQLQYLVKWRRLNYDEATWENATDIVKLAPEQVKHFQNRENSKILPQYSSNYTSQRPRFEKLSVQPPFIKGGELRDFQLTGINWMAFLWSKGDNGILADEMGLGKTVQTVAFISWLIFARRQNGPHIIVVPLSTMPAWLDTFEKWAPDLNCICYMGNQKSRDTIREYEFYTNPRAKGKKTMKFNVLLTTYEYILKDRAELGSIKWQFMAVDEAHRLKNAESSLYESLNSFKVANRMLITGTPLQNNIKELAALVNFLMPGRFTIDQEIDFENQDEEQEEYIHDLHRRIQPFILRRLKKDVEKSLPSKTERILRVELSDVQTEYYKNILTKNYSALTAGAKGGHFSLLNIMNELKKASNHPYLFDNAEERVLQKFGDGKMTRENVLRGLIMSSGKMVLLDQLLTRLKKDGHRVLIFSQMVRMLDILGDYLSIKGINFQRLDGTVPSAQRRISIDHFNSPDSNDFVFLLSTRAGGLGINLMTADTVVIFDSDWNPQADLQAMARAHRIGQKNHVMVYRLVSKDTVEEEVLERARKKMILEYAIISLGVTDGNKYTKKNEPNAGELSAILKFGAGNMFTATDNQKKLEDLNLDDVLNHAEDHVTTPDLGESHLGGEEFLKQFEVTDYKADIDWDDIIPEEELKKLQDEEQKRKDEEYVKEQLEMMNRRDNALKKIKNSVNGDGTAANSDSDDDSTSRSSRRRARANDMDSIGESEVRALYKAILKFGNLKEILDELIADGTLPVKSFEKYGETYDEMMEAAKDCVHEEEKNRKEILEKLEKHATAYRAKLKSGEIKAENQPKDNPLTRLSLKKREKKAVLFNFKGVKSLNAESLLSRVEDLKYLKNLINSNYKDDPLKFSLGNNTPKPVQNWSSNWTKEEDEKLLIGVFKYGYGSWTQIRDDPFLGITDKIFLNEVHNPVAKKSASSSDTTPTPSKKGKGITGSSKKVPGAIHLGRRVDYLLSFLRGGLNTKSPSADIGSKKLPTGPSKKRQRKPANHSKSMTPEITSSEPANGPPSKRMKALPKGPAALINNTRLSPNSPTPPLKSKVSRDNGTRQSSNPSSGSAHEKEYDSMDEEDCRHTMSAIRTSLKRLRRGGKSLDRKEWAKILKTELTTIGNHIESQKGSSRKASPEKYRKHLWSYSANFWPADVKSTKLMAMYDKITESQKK
Chain of Sialic acid-binding Ig-like lectin 9 (Homo sapiens) (Q9Y336 whole entry): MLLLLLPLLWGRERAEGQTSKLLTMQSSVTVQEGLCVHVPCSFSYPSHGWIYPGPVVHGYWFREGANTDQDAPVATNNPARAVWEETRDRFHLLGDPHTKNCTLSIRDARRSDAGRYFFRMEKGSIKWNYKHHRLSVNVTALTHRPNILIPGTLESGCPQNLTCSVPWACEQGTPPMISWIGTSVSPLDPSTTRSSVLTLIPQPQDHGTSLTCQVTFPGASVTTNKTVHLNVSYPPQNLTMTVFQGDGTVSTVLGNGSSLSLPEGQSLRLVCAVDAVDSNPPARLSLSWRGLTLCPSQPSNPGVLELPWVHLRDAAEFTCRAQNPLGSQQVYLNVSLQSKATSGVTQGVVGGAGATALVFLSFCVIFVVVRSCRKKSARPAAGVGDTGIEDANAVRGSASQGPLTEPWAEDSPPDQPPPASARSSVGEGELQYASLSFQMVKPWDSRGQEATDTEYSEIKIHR
Chain of Protein translocase subunit SecA (Escherichia coli (strain K12)) (P10408 whole entry): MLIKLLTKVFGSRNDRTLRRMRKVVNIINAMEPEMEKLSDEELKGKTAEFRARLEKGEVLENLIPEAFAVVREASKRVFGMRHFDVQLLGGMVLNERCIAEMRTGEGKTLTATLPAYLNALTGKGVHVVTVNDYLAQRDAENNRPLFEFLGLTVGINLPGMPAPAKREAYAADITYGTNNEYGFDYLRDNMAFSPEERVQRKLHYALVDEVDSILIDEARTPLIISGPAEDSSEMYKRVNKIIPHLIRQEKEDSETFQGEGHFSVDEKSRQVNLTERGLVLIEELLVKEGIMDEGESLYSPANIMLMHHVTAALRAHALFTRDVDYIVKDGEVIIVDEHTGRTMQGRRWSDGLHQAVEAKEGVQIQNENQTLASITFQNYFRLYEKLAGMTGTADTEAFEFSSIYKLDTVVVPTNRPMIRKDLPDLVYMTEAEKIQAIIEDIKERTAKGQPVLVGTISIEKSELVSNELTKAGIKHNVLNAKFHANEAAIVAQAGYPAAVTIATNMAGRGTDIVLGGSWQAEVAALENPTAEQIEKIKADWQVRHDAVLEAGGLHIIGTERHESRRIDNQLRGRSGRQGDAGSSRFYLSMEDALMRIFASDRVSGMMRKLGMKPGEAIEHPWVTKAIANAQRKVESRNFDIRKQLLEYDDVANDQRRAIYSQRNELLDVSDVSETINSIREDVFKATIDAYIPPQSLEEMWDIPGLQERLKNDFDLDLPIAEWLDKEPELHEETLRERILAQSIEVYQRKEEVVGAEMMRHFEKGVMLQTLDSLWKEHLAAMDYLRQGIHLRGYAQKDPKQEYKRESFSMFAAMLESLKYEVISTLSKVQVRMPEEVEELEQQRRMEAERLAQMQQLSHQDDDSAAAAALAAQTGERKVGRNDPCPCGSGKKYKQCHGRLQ

With `Cc1n[nH]c(C2CN(CC(=O)NCCc3ccsc3)CCO2)n1` (stereo not given), the Percent Effect in assay [1] was -1.63%; in assay [2], 5.48%; in [3], -9.76%; in assay [4], 0.305%; in the assay with Trypanosoma cruzi, -3.13%; in assay [5], -0.455%. Besides, the Percent Effect in assay [6] is 20.2%; in the assay listed under Homo sapiens it was 8.08%; in assay [7], 4.3%; in assay [8] it was 15%; in assay [9], -13.8%.

Take `Cc1nccn1C1CCCN(C(=O)c2ccc3c(c2)NC(=O)CO3)C1` (stereo not given): the Percent Effect in assay [1] was -3.38%; in assay [2] it was 2.7%; in [3], -9.28%; in assay [4], -2.15%; in the assay with Trypanosoma cruzi, 4.43%; in [5], -1.2%. The Percent Effect in assay [6] is 14.1%; in the assay listed under Homo sapiens, -3.11%; in [7], 6.4%; in assay [8], 16.1%; in [9] it was -9.9%.

With `CCN1CCC(NC(=O)CN2CCCC2Cn2cncn2)CC1` (stereo not given), the Percent Effect in assay [1] is -0.772%; in [2], 6.33%; in assay [3], -1.15%; in assay [4], -1.21%; in the assay with Trypanosoma cruzi it was -5.64%; in assay [5], 0.645%. Further, the Percent Effect in assay [6] is 8.92%; in the assay listed under Homo sapiens it was 4.26%; in assay [7], 3.12%; in assay [8], 2.53%; in assay [9] it was -22.4%.

On to `COC[C@H]1CCC[C@]12CN(CCc1ccccc1)CCO2`, for which the Percent Effect in [1] is 0.0327%; in [2] it was 12%; in [3], 1.6%; in [4], 2.89%; in the assay with Trypanosoma cruzi, -5.5%; in assay [5], -8.28%. Moreover, the Percent Effect was 19.8% in assay [6]; 4.65% in the assay filed under Homo sapiens; 1.06% in assay [7]; 2.56% in assay [8]; -6.74% in assay [9].

As to `COc1ccc(CNCc2c(C)nn(C)c2N2CCOCC2)cc1`, the Percent Effect in [1] was -5.07%; in [2], 18.2%; in assay [3] it was -11.5%; in assay [4], 0.605%; with Trypanosoma cruzi it was 3.82%; in assay [5] it was 0.21%. Moreover, the Percent Effect in assay [6] is 14.5%; in the assay listed under Homo sapiens, -34.5%; in assay [7], 8.57%; in assay [8], 21.2%; in assay [9], -13%.

`Cc1cnccc1CN1CC[C@@](C)(O)[C@H](Oc2ccccc2)C1`: the Percent Effect in [1] is -3.92%; in assay [2], 9.46%; in assay [3] it was 0.664%; in assay [4], -0.228%; in the assay with Trypanosoma cruzi it was 7.51%; in [5], -4.41%. Further, the Percent Effect in assay [6] is 12.9%; in the assay filed under Homo sapiens, -16.3%; in [7], 3.23%; in assay [8], 9.09%; in assay [9], -13.2%.

Take `CC(=O)NCC(=O)N1Cc2nccn2CC(Cn2cccn2)C1` (stereo not given): the Percent Effect in assay [1] is -2.33%; in [2], -2.7%; in assay [3] it was 5.56%; in [4], -2.67%; in the assay with Trypanosoma cruzi, -5.38%; in assay [5], 1.59%. The Percent Effect in assay [6] is 18.6%; in the assay filed under Homo sapiens, 3.41%; in assay [7], 5.41%; in assay [8] it was 7.69%; in assay [9], -0.528%.

As to `Cc1cc(CN2CC[C@H]3C[C@H](C(=O)N4CCC(C)CC4)O[C@H]3C2)no1`, the Percent Effect in assay [1] was -3.17%; in assay [2], 10.8%; in assay [3] it was 0.505%; in assay [4] it was -2.16%; in the assay on Trypanosoma cruzi, -1.07%; in [5], 2.87%. In addition, the Percent Effect was 22.5% in [6]; -12.1% in the assay listed under Homo sapiens; 0% in [7]; 12.8% in assay [8]; -2.88% in [9].

`CN1CCCC(Cc2cncc(C(=O)NCC3CC3)c2)C1` (stereo not given): the Percent Effect was -4.88% in [1]; 1.35% in assay [2]; 8.98% in assay [3]; 0.654% in [4]; 0.79% in the assay on Trypanosoma cruzi; -2.09% in assay [5]. In addition, the Percent Effect in [6] was 4.68%; in the assay filed under Homo sapiens, 7.04%; in assay [7], 5.38%; in [8] it was 11.7%; in assay [9] it was -7.98%.

Regarding `CC(=O)N1CCN(C(=O)C2SCCc3sccc32)CC1` (stereo not given), the Percent Effect in assay [1] is -7.67%; in [2] it was 0%; in [3], -1.92%; in assay [4], 7.24%; in the assay with Trypanosoma cruzi, -2.15%; in [5] it was -0.833%. The Percent Effect in [6] is 2.11%; in the assay listed under Homo sapiens, 6.62%; in assay [7], 3.96%; in [8], -1.22%; in assay [9] it was 0.658%.

The record behind these values is ChEMBL document CHEMBL3988442, “University of Dundee, Small-Polar-MMV Screening Library” (2021).
